PLK1 PBD block: blocks phosphopeptide binding to human PLK1 polo-box domain | P53350 | Plk1 PBD binding of FITC phosphopeptide, fluorescence polarization | 360,000 compounds, 2.8% hits | Potency, µM, most hits filed as inhibitors; note: series mostly up to about 57 µM; nearly all actives have a fitted effect of over 65% in size
VDR inhibitor: inhibitors of human vitamin D receptor | VDR-SRC2-3 peptide fluorescence polarization, 2 h | P11473 | 400,000 compounds, 0.93% hits | Potency, µM, usual class: inhibitors
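Measured by FP: displacement of SRC2-3 coactivator peptide from VDR by library compounds, following a two-hour ambient incubation.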
PI4K2A inh: inhibitors of human PI4K2A. purified PI4K2A, ADP-Glo luminescence, 1 h; stronger effect = lower value. activity change, negative = inhibition, % at 76.9 µM. 420,000 compounds, 0.13% hits. AID 1346378; in the data active = activity change below about -50%; inconclusive = mostly about -30% to -49%
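In this quantitative HTS, ADP production by PI4K2A was quantified luminescently after 1 h at ambient temperature; 100 microM adenosine served as plate-quality control.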
GCN5L2 inh: inhibitors of human GCN5L2 histone acetyltransferase; Q92830; GCN5L2 HAT assay, ThioGlo1 CoA-SH fluorescence; Potency, µM (series often up to 58.9 µM), hits mostly inhibitors; 390,000 compounds, 0.21% hits
Target sequence (Q92830 whole entry, looked up): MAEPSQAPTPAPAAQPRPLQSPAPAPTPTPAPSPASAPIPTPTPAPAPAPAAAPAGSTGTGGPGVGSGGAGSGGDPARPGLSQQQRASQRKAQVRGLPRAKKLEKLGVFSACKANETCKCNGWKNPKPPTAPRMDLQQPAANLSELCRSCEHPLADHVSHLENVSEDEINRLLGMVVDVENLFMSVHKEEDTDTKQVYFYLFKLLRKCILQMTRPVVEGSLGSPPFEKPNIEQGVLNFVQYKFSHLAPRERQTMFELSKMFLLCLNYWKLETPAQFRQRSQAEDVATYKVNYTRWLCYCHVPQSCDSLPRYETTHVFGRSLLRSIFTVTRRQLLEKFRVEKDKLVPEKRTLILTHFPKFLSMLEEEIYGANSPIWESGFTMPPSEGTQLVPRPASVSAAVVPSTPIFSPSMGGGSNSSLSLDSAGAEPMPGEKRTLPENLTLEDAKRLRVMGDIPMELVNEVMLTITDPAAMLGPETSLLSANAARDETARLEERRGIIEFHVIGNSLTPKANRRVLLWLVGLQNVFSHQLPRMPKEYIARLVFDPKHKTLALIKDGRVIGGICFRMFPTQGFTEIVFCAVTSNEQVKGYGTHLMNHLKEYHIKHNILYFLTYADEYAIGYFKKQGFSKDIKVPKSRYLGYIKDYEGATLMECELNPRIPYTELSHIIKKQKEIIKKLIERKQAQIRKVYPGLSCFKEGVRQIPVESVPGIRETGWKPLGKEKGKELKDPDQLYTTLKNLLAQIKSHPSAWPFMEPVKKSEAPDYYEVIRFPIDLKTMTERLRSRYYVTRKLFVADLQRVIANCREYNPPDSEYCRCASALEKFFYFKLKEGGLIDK
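Preincubate 20nM GCN5L2 with compound 15 min, RT → add 50uM ThioGlo1 + 75uM H3(1-25) + 70uM acetyl-CoA → read fluorescence 0 and 20 min. Primary qHTS; fluorescent artifacts likely.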
GLS inh: inhibitors of human glutaminase (GLS); O94925; GLS enzymatic activity, qHTS titration; Potency, µM (series often up to 45.5 µM), usual class: inhibitors; 410,000 compounds, 0.21% hits; AID 624170
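hKGA; 45 mM KH2PO4 pH 8.2 + 0.02% Tween-20; cpd via pin tool; 1 mM Gln soln; GluOx/HRP/Amplex Red; RT 30 min; fluor. t0 & final.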
Numbers stand for hits; - = inactive; ? = inconclusive; . = not tested or not shown. Only some compounds are listed: those with a hit (about 3.1% of all), similar ones and a draw of the others. Unless noted, calls come from the whole dose curve; as a rule, active = well fitted curve in the direction sought with a large enough effect; inconclusive = small, poorly fitted or top-dose-only effect, or another doubt; inactive = no such curve, though single readings can be large; an effect the other way counts as inactive or inconclusive.

SMILES	PLK1 PBD block	VDR inhibitor	PI4K2A inh	GCN5L2 inh	GLS inh
COc1ccc(NC(=O)N2CCN(S(C)(=O)=O)CC2)cc1	27µM	?	-	-	-
O=C(CSc1nc2ccccc2s1)NCc1cc([N+](=O)[O-])ccc1O	19µM	?	-	-	-
CN(C)c1ccc(/C=N/NC(=S)NCc2ccccc2)cc1	23.8µM	-	-	-	-
CCC[C@H](/C=C/C(=O)OC(C)(C)C)Sc1ccc(OC)cc1	.	.	-	.	.
O=C(O)c1ccccc1NS(=O)(=O)c1ccc(N/N=C/c2cccc(O)c2O)c([N+](=O)[O-])c1	?	-	-	.	-
CCOCC(=O)Nc1nnc(Cc2ccc(OC)c(OC)c2)s1	26.7µM	-	-	-	-
CCOC(=O)[C@@H](CCc1ccccc1)N[C@@H](C)C(=O)N1CCC[C@H]1C(=O)O	.	.	-	.	.
O=C(Nc1ccc(F)cc1Cl)C1CCCN1S(=O)(=O)c1cccc2cccnc12 (stereo unspecified)	.	.	-	.	.
O=C(CS(=O)(=O)c1ccccc1)c1cc2ccccc2oc1=O	?	-	?	-	-
O=C(c1ccc(S(=O)(=O)Cc2cc(F)ccc2F)c([N+](=O)[O-])c1)N1CCCC1	10.6µM	?	-	-	-
CCCCOc1ccc(N(CC(=O)NC2CCCCC2)C(=O)c2snc(C(N)=O)c2N)cc1	34µM	?	-	-	-
CCOc1cc2c(cc1OC)C(c1cccc([N+](=O)[O-])c1)NCC2 (stereo unspecified)	4.7µM	?	-	-	?
O=[N+]([O-])c1cc(-c2ccccc2)cc([N+](=O)[O-])c1O	?	-	-	.	-
O=C1NC(=O)/C(=C/c2cccc3ccccc23)S1	26.7µM	-	-	-	-
COC(=O)C(C(C)=O)C1=C/C(=N\S(=O)(=O)c2ccc(C)cc2)c2ccccc2C1=O (stereo unspecified)	28µM	-	-	-	-
O=C(OCCN1CCN(C2CN(Cc3cn(Cc4ccc([N+](=O)[O-])cc4)nn3)S(=O)(=O)C2)CC1)c1cc2ccccc2o1 (stereo unspecified)	.	.	-	.	.
COc1ccc(S(=O)(=O)N2CCC(C(=O)N[C@H](C(=O)N3CCCC3)C(C)C)CC2)cc1	26.7µM	-	-	-	-
CCCn1c(SCC(=O)N2c3ccc(F)cc3CCC2C)nnc1-c1ccccn1 (stereo unspecified)	29.9µM	?	-	-	-
CCNc1ncc2nc(-c3cccc(C#N)c3)c(=O)n(C)c2n1	.	-	.	35µM	.
CC(=NNC(=O)CSc1nnc(-c2ccc(C(C)(C)C)cc2)n1-c1ccccc1)c1cccc2ccccc12	.	.	-	.	.
CCN1c2ccccc2-c2nc(SCC(=O)Nc3c(C)cc(C)cc3C)ncc2S1(=O)=O	.	-	-	-	-
Oc1ccc(-c2nn[nH]n2)c2cccnc12	.	.	-	.	.
O=S(=O)(c1ccc2ncsc2c1)N1CCN(c2nc(-c3cccs3)nc3ccccc23)CC1	.	-	.	.	.
O=C(CCCCCN1C(=O)C2C3C=CC(C3)C2C1=O)Nc1ccc2ncccc2c1 (stereo unspecified)	.	.	-	.	.
CC(=O)Nc1ccc(C=NNc2ccc([N+](=O)[O-])cc2S(=O)(=O)Nc2ccccc2C(=O)O)cc1	?	?	-	?	?
SMILES	PLK1 PBD block	VDR inhibitor	PI4K2A inh	GCN5L2 inh	GLS inh
CCOC(=O)c1nn(-c2ccccc2)c(=O)cc1OCC(=O)Nc1cc(C)ccc1OC	-	-	-	-	7.94µM
COCCCNc1oc(-c2ccccc2F)nc1C#N	23.8µM	?	-	-	-
O=C(CSc1nc2ccccc2s1)Nc1cc(S(=O)(=O)N2CCOCC2)ccc1O	11µM	?	-	-	-
COC(=O)c1ccccc1NC(=O)c1sc(=S)n(C)c1N	6µM	-	-	-	-
OC1=C(O)c2nc3cc(F)ccc3nc21	21.2µM	-	-	-	-
Cc1c(C)c2c(OCC(=O)O)cc3c(c2oc1=O)CCC(C)(C)O3	-	-	-	?	-
CC1CCc2nc(NC(=O)C3CCCO3)sc2C1 (stereo unspecified)	24µM	-	-	-	-
CCSC1=C(C#N)C(c2ccccc2C)CC(=O)N1 (stereo unspecified)	-	-	-	-	-
O=S(=O)([N-]c1nc2ccccc2nc1-[n+]1ccc(-c2ccncc2)cc1)c1ccccc1	17µM	-	-	-	-
O[C@H](COc1ccc(OC(F)(F)F)cc1)CN1CCC(C(O)(c2ccccc2)c2ccccc2)CC1	.	.	-	.	.
CCOC(=O)N1CCN(C(=O)CSc2nnc(C3COc4ccccc4O3)o2)CC1 (stereo unspecified)	-	-	-	-	-
FC(F)(F)C(F)(F)C(F)(F)C(F)(F)C(F)(F)F	.	-	.	-	-
O=C(c1cccc(I)c1)N1CCC(Oc2cccnc2)CC1	.	.	-	.	.
CC1CCN(c2nc3ccc(C(=O)NCCc4ccc(S(N)(=O)=O)cc4)cc3s2)CC1	.	-	-	-	-
O=C(CCc1ccccc1)N[C@H]1[C@@H](OC(=O)C2CC2)CCC[C@@]12C(=O)N(Cc1ccccc1)c1ccccc12	.	.	-	.	.
Cc1ccccc1-c1cc(Nc2ccccc2)ncn1	.	?	.	-	.
Cc1ccc(S(=O)(=O)CCNC(=O)Cc2ccccc2)cc1	9.47µM	56.2µM	-	-	-
Oc1cccc(/C=N\Nc2nncc(-c3ccccc3)n2)c1	21µM	?	-	-	-
COc1ccc(-c2c(=O)n(OCc3nc4ccccc4[nH]3)c3ccccc3[n+]2[O-])cc1	-	-	-	-	-
O=C(CN1CCCc2ccccc21)NCc1ccc(Cl)cc1	.	.	-	.	.
O=C(c1ccc2c3n(nc2c1)-c1ccccc1CO3)N1CCOCC1	-	-	-55.1	-	-
CC(=O)N(C[C@@H](O)CO)c1c(I)c(C(=O)NC[C@@H](O)CO)c(I)c(C(=O)NC[C@@H](O)CO)c1I	.	-	.	10µM	.
O=C(CSc1ccccn1)N1CCN(c2cccc(Cl)c2)CC1	12µM	?	-	-	-

Source: PubChem
